Sequences and labels used below:
T1: UNK ZnF1-3 (human, UniProt Q9C0B0 31-174)
T1 sequence: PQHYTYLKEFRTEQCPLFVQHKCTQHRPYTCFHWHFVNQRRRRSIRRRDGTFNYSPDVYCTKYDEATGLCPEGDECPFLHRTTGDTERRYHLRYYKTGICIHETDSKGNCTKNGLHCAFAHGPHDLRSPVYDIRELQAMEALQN

B1: 44041996_44042116_73_3pUTR_ENSMUSG00000034342_ENSMUST00000037644|mouse|control|control (ssRNA)
RNA: GGGAGUUCUACAGUCCGACGAUCUCGGCCGCGAGCGAGGGAAUGGAGCCGGGCGAGAAGGAGGGGCCUCUCCGGCAACCACCGCCGGCGCUCGCAGCCCAGGGAGUGAGAGGGAGGCGCCCGCCCUGAGGCGCGCCCCUGCGCCAACAGAGGAUUGAGCAUCA
B2: chr19:16212804:16212805:+_ENSG00000167460_ENST00000300933|hu_mus|hu_hu_hu_mus_False|78_78 (ssRNA)
RNA: GGGAGUUCUACAGUCCGACGAUCAACAAUUCUGGAGUGAAGGAAAGAUGUAACAUGCAAUUAAUUAAAAGCUCAGUCAGAAGGCACAUGGGCAACAAUGAUCACCCCAGCAUUCUCGCUUGGAAUGCUUAAAGACAAUCUGUUCAACAGAGGAUUGAGCAUCA
B3: chr14:54894545:54894546:-_ENSG00000100528_ENST00000216416|hu_mus|FALSE|FALSE (ssRNA)
RNA: GGGAGUUCUACAGUCCGACGAUCCUUCAUUGGUGGCGUUUUGCAUGCACUUAACUGGACCGAUUCUUCUGUGUUGUUCUAAGAGCUCACCAGAACAUAGAUCAUGCCGUAUAGGUAGUAAAAAAACGCUAGAAGGUAAAAAGCCAACAGAGGAUUGAGCAUCA
B4: chr12:96259795:96259796:+_ENSG00000139343_ENST00000266735|hu_mus|motif|central (ssRNA)
RNA: GGGAGUUCUACAGUCCGACGAUCGAGGACAUUAUUACACCUUAUUAGAACUUCGCCCAGAUGUCCAGACAGCGCCCCAUCGGUGUACUCUUCUGUAUUUGCAAGCUGCAUGUUCAUGUAGCCAUCCACGGAGACCAGGUAGCCCAACAGAGGAUUGAGCAUCA
B5: chr11:106117246:106117247:-_ENSMUSG00000020706_ENSMUST00000021048|mus_mus|motif|central (ssRNA)
RNA: GGGAGUUCUACAGUCCGACGAUCGCAGGCCUUACAAGUUAAAAGUAGAGGCUAGGAAGUAGAGUGCAAUAACUCGUAUCCGGAACGCUAGGAAGCAUCAACCAGAAGUUCUAUAUCUCUUCACAAAACUAGUGACCUCCAGUACAACAGAGGAUUGAGCAUCA
B6: chr7:20150648:20150649:-_ENSMUSG00000044709_ENSMUST00000117222|mus_mus|FALSE|FALSE (ssRNA)
RNA: GGGAGUUCUACAGUCCGACGAUCCUUGAAAGAAUAGGAAAUUAUGUCACUACAUCGAAGCAAGGCCUCGGCCUGUACACCUAUGGGAGUCUGCAGUUGGGAAACGUAGAAGUUGGCCACAUCCAGGUCUGUGGCUCCAAACUGCAACAGAGGAUUGAGCAUCA
B7: chr7:7679991:7679992:-_ENSG00000106399_ENST00000396682|hu_hu|hu_hu_hu_mus_False|18_58 (ssRNA)
RNA: GGGAGUUCUACAGUCCGACGAUCUGGGAUGAAUCUUUUCCAGCUUCCCCACGAAGCACACGGGCCGGUCGAUAUACUGAGCUAGCAUGCUGGCGUUGACGCGCGCUUUGGGGAGCUCCAUCAUGUCCUCCAUGAUUCUGCCGCCAACAGAGGAUUGAGCAUCA
B8: chrX:20248820:20248821:+_ENSMUSG00000001924_ENSMUST00000001989|mus_mus|mus_mus_mus_hu_True|48_58 (ssRNA)
RNA: GGGAGUUCUACAGUCCGACGAUCGGCGAAGUCCGUCACCACAAAGUCAGGUUCUGCCAGUGAGGCCACCAAGGAUUUAAAACUAAUCUUUUUCGGUACUUUGACCUGACUGACGAUGCCUCCACGGAUGUAGUCGGAGAAGUUCAACAGAGGAUUGAGCAUCA
B9: chr9:95013113:95013114:-_ENSG00000196305_ENST00000443024|hu_hu|hu_hu_hu_mus_False|78_78 (ssRNA)
RNA: GGGAGUUCUACAGUCCGACGAUCCUCAGUCAGAAAGGGCGUGUAAGGGGCCAUCAGUCUGCAAAGAGAAAGCAGGACACUGAACAGUGUCUCCAGAGCCAUGACACAGUCUUCCACCCCACUCUCACCCUUUAACCUCCUCCUCAACAGAGGAUUGAGCAUCA
B10: chr16:45382771:45382772:-_ENSMUSG00000022661_ENSMUST00000163230|mus_mus|mus_mus_mus_hu_True|48_88 (ssRNA)
RNA: GGGAGUUCUACAGUCCGACGAUCCUGGGUCAUGUUAUAAGACAAAUGGAUAGGGAGGGCAUGCUUCUCAAAAAAUGUGAGCUAUUGACUAAGACUAACAAUAUUUAUCUAGCUAUAAAAAUAAGUUAAAUGAAUAAGUUAAGACAACAGAGGAUUGAGCAUCA
B11: chrX:148369326:148369327:+_ENSMUSG00000025261_ENSMUST00000112622|mus_hu|FALSE|FALSE (ssRNA)
RNA: GGGAGUUCUACAGUCCGACGAUCCUUGUCUCGCAUUGAAUCAUUAGCUGUGCACAUCAACACAUUCCAAGCACAAAUUAAGAAAUGCAAACAGAACAAAAAAAUAUAUAUAUAUAUAAUUUUUUCCCCUAUCCAAAGGUUUCACAACAGAGGAUUGAGCAUCA
B12: 52112337_52131274_754_3pUTR_ENSMUSG00000022637_ENSMUST00000114471|mouse|control|control (ssRNA)
RNA: GGGAGUUCUACAGUCCGACGAUCAUCAAUGGUUGACUUCAGAGCCAUUGCUUCCAGGCCAGAGCUGAUCUGAUGGACCUCAUGCAGGCACUGUCUGAAGACUUUCCAUGGUACAAUAGUUUUGUCUCCAAAAAACUUCCUCCACAACAGAGGAUUGAGCAUCA
B13: chr18:56819859:56819860:+_ENSG00000166562_ENST00000588875|hu_mus|FALSE|FALSE (ssRNA)
RNA: GGGAGUUCUACAGUCCGACGAUCAACCUUGAUUACUCUGUGAACUAUCGGAAUGUCUCUUCCUUCAACCUUAAAAACAACUAUUUCACCAGCUCUGAUGGGGUCCUCCCGGAAAUUCGUGAGGAACAGCAGAUCUCCUCUGUGCAACAGAGGAUUGAGCAUCA
B14: 224577001_224577121_2655_3pUTR_ENSG00000162923_ENST00000295024|human|control|control (ssRNA)
RNA: GGGAGUUCUACAGUCCGACGAUCCGGGCAAGGCUAGAAUCCAUGAACCAAGCUGCAAAGAUCUCAAGCUAAAUAAGGCGGAAAGAUUUGGAGAAACAAAAGAAGGAAAUUCUUUCCUAUCCAAUGUAUACUCUUCAGACUAAUCAACAGAGGAUUGAGCAUCA

The source of these data is article PMC12136788.

Whole data set: some 24,000 sequences, median “enrichment r” near 0.99, cut for the highest 2% near 3.7. Not all results are given here.

This test concerns the target T1, UNK ZnF1-3. Put plainly: nsRBNS (natural sequence RNA bind-n-seq); RBNS binding buffer (assumed for nsRBNS): 25 mM Tris pH 7.5, 150 mM KCl, 3 mM MgCl2, 0.01% Triton X-100, 500 ug/ml BSA, 20 U/ml SUPERase-In, 4 C; UNK is unkempt and MSI1 is Musashi-1; names of the RNAs are library labels; protein concentration not given here; high values mean tight binding.
For the molecule B1, the binding signal stood at 0.497 enrichment R. For B2 the value was 1.31 enrichment R; for B3, 1.42 enrichment R; for B4, 0.83 enrichment R. The same measure for B5: 1.8 enrichment R; for B6: 0.807 enrichment R.

B7 had a binding signal of 0.939 enrichment R. For B8 the value was 1.04 enrichment R. B9 showed a binding signal of 1.44 enrichment R. The same measure for B10: 2.26 enrichment R; for B11: 0.406 enrichment R. For B12 the value was 0.85 enrichment R; for B13, 0.758 enrichment R.

B14 returned a binding signal of 1.48 enrichment R.
